Reference: the supplement of paper PMC4962491
Where “and” joins values, the source holds several entries; their conditions need not be identical. Equal values may be shown once. Where a name gives a salt, the structure may show the parent alone. ± gives the standard deviation of the averaged measurements. Whole data set: some 1,600 compounds, median “mitochondrial oxygen consumption rate normalised to cell number, Z score over the library” near 0.065, cut for the lowest 2% near -2.2. The full list was thinned out, with the lowest values kept by preference.

System: FaDu
Assay: mitochondrial oxygen consumption rate normalised to cell number, Z score over the library; higher = higher oxygen consumption (negative = OCR reduction)
Conditions: treatment time 24 h; assay medium: 5 mM galactose, 5 mM pyruvate, 4 mM glutamine; 10 µM
Description: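 Primary screen: FaDu cells were incubated 24 h with Pharmakon 1600 / TDI oncology set compounds at 2 or 10 uM. Mitochondrial-specific OCR (basal minus 2 uM antimycin A) was measured on a Seahorse XF96 in assay medium with 5 mM galactose, 5 mM pyruvate and 4 mM glutamine, then corrected for Hoechst cell number and expressed as a Z score […]. Compounds that cut cell number by >66% were excluded. Two repeats.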

SMILES	mitochondrial oxygen consumption rate normalised
CC(C)NCC(O)COc1cccc2ccccc12 (racemic)	-0.291 ± 0.42
CC[n+]1c(-c2ccccc2)c2cc(N)ccc2c2ccc(N)cc21	-2.32 ± 0.27
CS(=O)(=O)Nc1ccc([N+](=O)[O-])cc1Oc1ccccc1	0.196 ± 0.72
COc1cc(NS(C)(=O)=O)ccc1Nc1c2ccccc2nc2ccccc12	-2.77 ± 0.43
CC(=O)Oc1c(C)c(C)c2c(c1C)CCC(C)(CCCC(C)CCCC(C)CCCC(C)C)O2 (stereo not drawn) [alpha-TOCHOPHERYL ACETATE]	-0.281 ± 0.21
O=C1c2ccccc2C(=O)C1c1ccc(Cl)cc1	0.0788 ± 0.46
CC(O)C(=O)[O-].[Na+] (stereo not given)	1.11 ± 0.92
CC(=O)Nc1ccc(S(=O)(=O)Nc2ccc([N+](=O)[O-])cc2)cc1	1.45 ± 0.4
NCCCS(=O)(=O)O	-0.855 ± 0.32
C#CCC(Cc1cnc2nc(N)nc(N)c2n1)c1ccc(C(=O)N[C@@H](CCC(=O)O)C(=O)O)cc1 (stereo not given in full) [Pralatrexate]	0.0598 ± 0.75
Nc1ccc(S(=O)(=O)O)cc1.Nc1ccc(S(=O)(=O)O)cc1.[Zn]	1.04 ± 0.43
C[C@@H]1O[C@@H](OC[C@H]2O[C@@H](Oc3c(-c4ccc(OCCO)c(OCCO)c4)oc4cc(OCCO)cc(O)c4c3=O)[C@H](O)[C@@H](O)[C@@H]2O)[C@H](O)[C@H](O)[C@H]1O	-0.575 ± 0.55
CC(C)CCC[C@@H](C)[C@H]1CC[C@H]2[C@@H]3CC=C4C[C@@H](O)CC[C@]4(C)[C@H]3CC[C@]12C	-0.87 ± 0.089
O=C(c1cccnc1)N1CCOCC1	-0.217 ± 0.94
COc1cc(NS(=O)(=O)c2ccc(N)cc2)ncn1	0.47 ± 0.61
NCC(O)CC(=O)O (stereo not given)	-0.332 ± 0.83
CN1C(=O)CC(C)(c2ccccc2)C1=O (stereo not given)	-0.314 ± 0.74
CCCCOc1ccc(CC(=O)NO)cc1	-0.625 ± 0.84
CCCCOc1ccc(OCCCN2CCOCC2)cc1	-0.434 ± 0.23
CCCCCCCCCc1ccc(OCCOCCOCCOCCOCCOCCOCCOCCOCCO)cc1	-3.66 ± 0.45
CC(=O)Oc1ccccc1C(=O)O	0.27 ± 0.45
CC(=O)Nc1ncc([N+](=O)[O-])s1	0.857 ± 0.27
CC(=O)Oc1ccccc1C(=O)Nc1ncc([N+](=O)[O-])s1	-2.45 ± 0.1

SMILES	mitochondrial oxygen consumption rate normalised
CN(C)[C@@H]1C(O)=C(C(N)=O)C(=O)[C@@]2(O)C(O)=C3C(=O)c4c(O)cccc4[C@@](C)(O)[C@H]3[C@H](O)[C@@H]12	0.305 ± 0.067
Cn1c(=O)c2[nH]c(Br)nc2n(C)c1=O	0.142 ± 0.29
O=C(CCBr)N1CCN(C(=O)CCBr)CC1 [Pipobroman]	-0.527 ± 1.4
O=C(CCBr)N1CCN(C(=O)CCBr)CC1	1.32 ± 1.1
CCC1(C)OC(=O)N(C)C1=O (stereo not given)	0.0479 ± 0.05
CN1C(C(=O)Nc2ccccn2)=C(O)c2sc(Cl)cc2S1(=O)=O	-0.183 ± 0.66
Oc1c(I)cc(I)c2cccnc12	0.968 ± 0.98
O=[N+]([O-])c1ccc(O)c2ncccc12	-2.21 ± 0.14
Oc1ccc(Cl)c2cccnc12	0.469 ± 0.61
CCCCCCCC/C=C\CCCCCCCC(=O)O.NCCO	-0.00915 ± 0.76
CC[C@H]1OC(=O)[C@H](C)[C@@H](O[C@H]2C[C@@](C)(OC)[C@@H](O)[C@H](C)O2)[C@H](C)[C@@H](O[C@@H]2O[C@H](C)C[C@H](N(C)C)[C@H]2O)[C@](C)(O)C[C@@H](C)[C@@H]2N[C@@H](COCCOC)O[C@H]([C@H]2C)[C@]1(C)O	-0.149 ± 0.29
CC[C@@]1(O)C(=O)OCc2c1cc1n(c2=O)Cc2cc3c(CN(C)C)c(O)ccc3nc2-1	-4.46 ± 0.19
CCc1c2c(nc3ccc(OC(=O)N4CCC(N5CCCCC5)CC4)cc13)-c1cc3c(c(=O)n1C2)COC(=O)[C@]3(O)CC	-1.11 and -2.18
CNC(=O)c1cc(Oc2ccc(NC(=O)Nc3ccc(Cl)c(C(F)(F)F)c3)cc2)ccn1	-2.31 ± 0.25
C#C[C@]1(OC(C)=O)CC[C@H]2[C@@H]3CCC4=CC(=NO)CC[C@@H]4[C@H]3CC[C@@]21CC (mixture of isomers)	1.1 ± 0.091
CC(C)(C)CC(=O)OCC(=O)[C@@]1(O)CC[C@H]2[C@@H]3CCC4=CC(=O)C=C[C@]4(C)[C@H]3[C@@H](O)C[C@@]21C	-0.63 ± 0.68
COc1cc([C@@H]2c3cc4c(cc3[C@@H](O[C@@H]3O[C@@H]5CO[C@@H](C)O[C@H]5[C@H](O)[C@H]3O)[C@H]3COC(=O)[C@H]23)OCO4)cc(OC)c1O [Etoposide]	-0.0499 ± 0.023
COc1cc([C@@H]2c3cc4c(cc3[C@@H](O[C@@H]3O[C@@H]5CO[C@@H](C)O[C@H]5[C@H](O)[C@H]3O)[C@H]3COC(=O)[C@H]23)OCO4)cc(OC)c1O	-1.53 ± 0.61
COc1cc([C@@H]2c3cc4c(cc3[C@@H](O[C@@H]3O[C@@H]5CO[C@@H](c6cccs6)O[C@H]5[C@H](O)[C@H]3O)[C@H]3COC(=O)[C@H]23)OCO4)cc(OC)c1O	-3.75 ± 0.66
Nc1ccc2cc3ccc(N)cc3nc2c1	-2.55 ± 0.27
Nc1c2ccccc2nc2ccccc12	-1.9 ± 0.35
O=C(Oc1cccc2cccnc12)c1ccccc1	-0.0234 ± 0.66
O=C(OOC(=O)c1ccccc1)c1ccccc1	0.517 ± 0.52

SMILES	mitochondrial oxygen consumption rate normalised
Cc1ccc2c(Br)cc(Br)c(OC(=O)c3ccccc3)c2n1	-2.31 ± 0.47
CCCCCCCCCCCCCCCC[N+](C)(C)CCN(Cc1ccc(OC)cc1)c1ncccn1	-2.13 ± 0.31
CO/N=C1\C[C@]2(C[C@@H]3C[C@@H](C/C=C(\C)C[C@@H](C)/C=C/C=C4\CO[C@@H]5[C@H](O)C(C)=C[C@@H](C(=O)O3)[C@]45O)O2)O[C@H](/C(C)=C/C(C)C)[C@H]1C	-0.513 ± 0.34
Cc1cccc(C)c1NC(=O)c1ccccc1C(=O)O	-0.418 ± 1.1
CCCCC(CC)CCC(CC(C)C)OS(=O)(=O)O (stereo not given)	0.745 ± 1.4
O.O.O=C([O-])CN(CCN(CC(=O)[O-])CC(=O)O)CC(=O)O.[Na+].[Na+]	1.52 ± 0.75
CC1(C)S[C@@H]2[C@H](NC(=O)Cc3ccccc3)C(=O)N2[C@H]1C(=O)O	-0.601 ± 0.075
COC(=O)Nc1nc2cc(C(=O)c3ccc(F)cc3)ccc2[nH]1	0.265 ± 0.4
CC(C)(C)NC[C@H](O)c1ccc(O)c(CO)c1	0.0168 ± 0.31
C[n+]1c2cc(N)ccc2cc2ccc(N)cc21	-4.5 ± 0.35
C=CCCCCCCCCC(=O)O	1.2 ± 0.61
Cc1c(C)c2c(c(C)c1O)CCC(C)(CCCC(C)CCCC(C)CCCC(C)C)O2 (stereo not drawn) [alpha-TOCHOPHEROL]	-0.681 ± 0.38
CC(=O)OCC(=O)[C@@]12OC(C)(C)O[C@@H]1C[C@H]1[C@@H]3C[C@H](F)C4=CC(=O)C=C[C@]4(C)[C@@]3(F)[C@@H](O)C[C@@]12C	0.605 ± 0.52
CN[C@H]1CC[C@@H](c2ccc(Cl)c(Cl)c2)c2ccccc21	-0.618 ± 0.057
OC[C@H]1O[C@@H](n2cnc3c2N=CNC[C@H]3O)C[C@@H]1O [Pentostatin]	0.38 ± 0.31
C[C@@H]1O[C@@H]1P(=O)(O)O	0.794 ± 0.12
C=CCNC(N)=S	0.218 ± 1.4
Oc1c(Br)cc(Br)c2cccnc12	-1.77 ± 0.19
CCOc1ccc2nc3cc(N)ccc3c(N)c2c1	-3.35 ± 0.25
CCOc1ccc2nc(S(N)(=O)=O)sc2c1	-0.459 ± 0.36
CN(Cc1cc(Br)cc(Br)c1N)C1CCCCC1	0.728 ± 0.24
NNCCc1ccccc1	-0.3 ± 0.16
CO[C@H]1/C=C/O[C@@]2(C)Oc3c(C)c(O)c4c(O)c(c5c(nc6cc(C)ccn65)c4c3C2=O)NC(=O)/C(C)=C\C=C\[C@H](C)[C@H](O)[C@@H](C)[C@@H](O)[C@@H](C)[C@H](OC(C)=O)[C@@H]1C	0.795 ± 0.38

SMILES	mitochondrial oxygen consumption rate normalised
Cc1ccc(Nc2nccc(N(C)c3ccc4c(C)n(C)nc4c3)n2)cc1S(N)(=O)=O [Pazopanib HCl]	-0.379 ± 0.45
OCC(S)CS (stereo not given)	-0.239 ± 0.68
CCCCOc1ccc(C(=O)CCN2CCCCC2)cc1	-0.0802 ± 0.69
N=C(N)c1ccc(OCCCCCOc2ccc(C(=N)N)cc2)cc1	-3.01 ± 0.078
N=C(N)c1ccc(N=NNc2ccc(C(=N)N)cc2)cc1	-0.185 ± 0.46
CC1CCN(CCCC(=O)c2ccc(F)cc2)CC1	-0.602 ± 0.36
CCCCC/C=C/CCC(=O)N[C@H]1[C@H](Oc2c3cc4cc2Oc2ccc(cc2Cl)[C@@H](O[C@@H]2O[C@H](CO)[C@@H](O)[C@H](O)[C@H]2NC(C)=O)[C@@H]2NC(=O)[C@H](NC(=O)[C@@H]4NC(=O)[C@H]4NC(=O)C(Cc5ccc(c(Cl)c5)O3)NC(=O)[C@H](N)c3ccc(O)c(c3)Oc3cc(O)cc4c3)c3ccc(O)c(c3)-c3c(OC4O[C@H](CO)[C@@H](O)[C@H](O)[C@@H]4O)cc(O)cc3[C@@H](C(=O)O)NC2=O)O[C@H](CO)[C@@H](O)[C@@H]1O (stereo not given in full) [TEICOPLANIN [A(2-1) shown]]	1.41 ± 0.64
COCCCOc1cc(C[C@@H](C[C@H](N)[C@@H](O)C[C@H](C(=O)NCC(C)(C)C(N)=O)C(C)C)C(C)C)ccc1OC	0.624 ± 0.066
Nc1ncnc2c1ncn2[C@@H]1O[C@H](CO)[C@@H](O)[C@@H]1O	0.868 ± 0.46
Cc1ccccc1N1C(=O)c2cc(S(N)(=O)=O)c(Cl)cc2NC1C (stereo not given)	0.24 ± 0.2
CCCSc1ccc2[nH]c(NC(=O)OC)nc2c1	0.883 ± 0.12
O=C1c2c(O)cc(CO)cc2C(OC2OC(CO)C(O)C(O)C2O)c2cccc(OC3OC(CO)C(O)C(O)C3O)c21 (stereo not given) [CASANTHRANOL [cascaroside A shown]]	-0.942 ± 0.28
C[C@H](Cn1cnc2c(N)ncnc21)OCP(=O)(O)O	0.449 ± 0.26
CCC1=C(C)CN(C(=O)NCCc2ccc(S(=O)(=O)NC(=O)N[C@H]3CC[C@H](C)CC3)cc2)C1=O	0.0168 ± 0.78
Cc1c(-c2cnccn2)ssc1=S	-0.416 ± 0.25
Cc1nccnc1N1CCCCC1	0.47 ± 0.26
CC(=O)NC(Cc1ccccc1)C(=O)O (stereo not given)	0.121 ± 0.33
C[Se]CC[C@H](N)C(=O)O	0.623 ± 0.23
CC(=O)OCC(=O)[C@@]1(O)[C@H](OC(C)=O)C[C@H]2[C@@H]3CCC4=CC(=O)C=C[C@]4(C)[C@@]3(F)[C@@H](O)C[C@@]21C	0.894 ± 0.33
CS(=O)(=O)CCNCc1ccc(-c2ccc3ncnc(Nc4ccc(OCc5cccc(F)c5)c(Cl)c4)c3c2)o1 [Lapatinib Ditosylate]	-0.0282 ± 1.2
O.O.O.O.O=C([O-])CC(O)(CC(=O)[O-])C(=O)[O-].[Li+].[Li+].[Li+]	-0.228 ± 1.6
